Source: PubChem BioAssay (National Center for Advancing Translational Sciences (NCATS))
Many of the other results were omitted from the sample, so hits are more common in it than they were.
Cycloheximide cs – Cycloheximide Counterscreen for Small Molecule Inhibitors of Shiga Toxin; max response, %; actives 12% (n = 300,000); cell reporter, cycloheximide protein synthesis inhibition counterscreen; AID 2314, 2010; in the data active means max response mostly above about 13%, no sharp cut-off; inactive means mostly below about 14%; further: read at 38.3 µM for the half of the compounds with a filed dose; 0% is about no effect
Shiga inhibitor – A qHTS for Small Molecule Inhibitors of Shiga Toxin; AID 2315, 2010; inhibition, % at 38.7 µM; Vero cells, Shiga toxin protein synthesis inhibition reporter; actives 9.2% (n = 290,000); in the data active means inhibition mostly above about 28%, no sharp cut-off; inactive means mostly below about 43%; further: 0% is about no effect
TbPYK inhibitor – qHTS of Trypanosoma Brucei Inhibitors. TbPYK enzyme, Kinase-Glo Plus ATP luminescence, 45 min. Potency, µM (series often up to 76.8 µM), without a hit: at the highest dose activity, negative = inhibition, actives largely listed as inhibitors. actives 0.12% (n = 410,000). AID 624173, 2012; further: potency means the concentration at half of the fitted maximal effect; on the % scale 0 is the no-effect control and ±100 the full control effect; nearly all actives have a fitted effect of over 50% in size
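Glycolytic pyruvate kinase of T. brucei was incubated with substrate, test compound and 130 uM ADP for 45 minutes at room temperature. Luminescent Kinase-Glo Plus signal was measured after 10 minutes.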
Giardia FBPA inh – qHTS Assay for Inhibitors of Fructose-1,6-bisphosphate Aldolase from Giardia Lamblia; Potency, µM (top dose mostly 59.6 µM), for the others: top-dose activity, negative = inhibition, actives largely listed as inhibitors; actives 0.71% (n = 290,000); purified Giardia FBPA; A8B2U2; AID 2451, 2010; further: potency means the concentration at half of the fitted maximal effect; on the % scale 0 is the no-effect control and ±100 the full control effect; nearly all actives have a fitted effect of over 55% in size
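40 nM FBPA preincubated 10 min at RT with compound (up to 57.5 uM final), then substrate plus GAPDH/TPI/NAD/arsenate coupling and diaphorase/resazurin added. Fluorescence read after 20 min at RT, 525/598 nm.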
LmPK inhibitor – qHTS Assay for Inhibitors of Leishmania Mexicana Pyruvate Kinase (LmPK); Potency, µM (doses to about 57.5 µM), inactives show top-dose activity change, negative = inhibition, hits mostly inhibitors; actives 0.37% (n = 290,000); purified LmPK, Kinase-Glo ATP luminescence, 1 h; Q27686; further: potency means the concentration at half of the fitted maximal effect; on the % scale 0 is the no-effect control and ±100 the full control effect
Target sequence (Q27686 whole entry, looked up): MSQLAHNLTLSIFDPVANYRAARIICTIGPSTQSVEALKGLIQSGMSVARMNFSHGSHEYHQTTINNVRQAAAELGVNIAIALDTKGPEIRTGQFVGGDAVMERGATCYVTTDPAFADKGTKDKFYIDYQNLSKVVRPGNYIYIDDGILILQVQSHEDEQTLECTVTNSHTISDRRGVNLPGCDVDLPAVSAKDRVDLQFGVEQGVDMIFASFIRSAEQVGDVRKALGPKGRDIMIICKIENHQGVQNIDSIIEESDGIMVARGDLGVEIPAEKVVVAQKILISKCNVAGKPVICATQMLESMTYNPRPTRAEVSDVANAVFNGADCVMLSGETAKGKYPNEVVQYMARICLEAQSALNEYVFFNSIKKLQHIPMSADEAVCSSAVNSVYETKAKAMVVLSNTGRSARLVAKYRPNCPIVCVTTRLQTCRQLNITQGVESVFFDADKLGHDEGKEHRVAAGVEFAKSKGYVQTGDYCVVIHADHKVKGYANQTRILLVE
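Kinase-Glo luminescence read after 1 h RT reaction of 0.1 nM LmPK with 0.5 mM PEP and 0.1 mM ADP. Activity scaled between uninhibited and enzyme-free controls.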
RE007 growth inh – qHTS Assay for Inhibitors of the HIV-1 protein Vpr | S. pombe RE007 Vpr strain, BacTiter-Glo ATP luminescence, 24 h | Potency, µM (highest dose often 92.2 µM), without a hit: at the top dose activity change, negative = less growth, actives largely listed as inhibitors | actives 0.21% (n = 360,000); active means well fitted falling curve with a large enough effect; inconclusive means small, poorly fitted or top-dose-only effect; inactive means no such curve, though single readings can be large or run the other way; further: potency means the concentration at half of the fitted maximal effect; on the % scale 0 is the no-effect control and ±100 the full control effect; nearly all actives have a fitted effect of over 50% in size
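Fission yeast RE007 carrying one integrated HIV-1 vpr copy, seeded at OD 0.01 in PMG+AL medium with 23 nL pinned compound. Grown 24 h at 30 degrees; viability read by BacTiter-Glo luminescence after 5 min.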
Numbers without * were called inactive; ? = inconclusive; nt = no result shown; ! = repeats disagree; [ ] = remark or other dose. Unless noted, the call rests on the fitted dose curve; in most records, active means well fitted curve in the direction sought with a large enough effect; inconclusive means small, poorly fitted or top-dose-only effect, or another doubt; inactive means no such curve, though single readings can be large; an effect the other way counts as inactive or inconclusive.

SMILES	Cycloheximide cs	Shiga inhibitor	TbPYK inhibitor	Giardia FBPA inh	LmPK inhibitor	RE007 growth inh
CCCCCCCOc1ccc(OC(=O)c2cccnc2)cc1	-2.2	-4.3	0.2%	-0.6%	-1.5%	-15.4%
Cc1ccc(NC(=S)c2nc3ccccc3[nH]2)c(C)c1	50.7*	96.5*	-2.8%	?	-21.1%	?
Cc1cc(C)c(NC(=O)Nc2ccc3c(c2)OCO3)c(C)c1	37.2*	82.4*	-1.7%	-1.7%	3.9%	-6.7%
O=C(OCc1cc(=O)n2nc(C3CC3)sc2n1)c1ccc(NC(=O)c2ccccc2F)cc1	nt	nt	-1.9%	nt	nt	nt
O=C(NCCCN1CCOCC1)c1sc2ccccc2c1Cl	39.5*	46.5*	3.7%	4.5%	4.0%	-22.6%
Cn1cccc1C(=O)N1CCC[C@@]2(CCN(c3ccncc3)C2)C1	nt	nt	1.2%	6.2%	nt	nt
Cc1ccc(CC(=O)O/N=C(\N)c2ccccn2)cc1	81.9*	83.7*	-4.8%	nt	-3.4%	-2.1%
Cc1cc(C)c2c(c1)c(C)cc1nnc(SCc3ccccc3C#N)n12	nt	nt	-12.1%	nt	nt	nt
CSc1ccc(/C=C/C(=O)c2ccc(O)cc2)cc1	43.8*	90.6*	0.7%	12.6%	-17.4%	-18.1%
O=C(Nc1cccc(NC(=O)c2nccc3ccccc23)c1)c1ccco1	45.4*	129.8*	3.3%	-20.8%	-2.1%	6.6%
COc1ccc(-c2noc(-c3ccc(NCc4ccco4)c([N+](=O)[O-])c3)n2)cc1	nt	nt	-5.4%	nt	nt	nt
COc1cc(N(C)C)cc(CN(C)CCc2ccc([N+](=O)[O-])cc2)c1O	7.3	20.5	nt	7.92µM*	nt	nt
CCC(Oc1ccc(F)cc1)C(=O)Nc1nc2c(s1)CCCC2 (stereo not given)	nt	nt	-1.5%	nt	nt	nt
N#C/C(=C\c1cccnc1)c1ccc([N+](=O)[O-])cc1	5.1	15.2	3.3%	3.6%	-3.2%	-12.3%
CC(=O)c1cccc(NS(=O)(=O)c2ccc(N/C=C/C(=O)c3ccc(F)cc3)cc2)c1	46.2*	110.1*	0.6%	-2.7%	5.0%	1.0%
CCC(C)NC(=O)c1ccc(COc2ccccc2Cl)cc1 (stereo not given)	15.4*	46.1	4.2%	8.8%	2.9%	-8.3%
CC(=O)OC[C@@H]1O[C@@H](O/N=C2/C[C@@H](O)[C@@H](O)[C@@H]3[C@@H]4C(=O)N([C@@H](C)c5ccccc5)C(=O)[C@H]4CC[C@@H]23)[C@H](OC(C)=O)[C@H](OC(C)=O)[C@@H]1OC(C)=O	nt	nt	nt	2.6%[12.9 µM]	nt	nt
COc1ccccc1NC(=O)CSc1nc2c(oc3ccccc32)c(=O)n1-c1ccccc1F	nt	nt	-2.9%	nt	nt	nt
Nc1c(C(=O)N2CCCC2)sc2nc3c(cc12)CCCCCC3	44.0*	102.8*	1.4%	0.3%	1.8%	-12.3%
COC(=O)C(O)(c1ccc(NC(=O)c2cccs2)cc1)C(F)(F)F (stereo not given)	33.3*	71.7*	-10.0%	-10.6%	0.3%	-2.6%
c1ccc(-c2cnnc(N3CCCCC3)n2)cc1	32.9*	112.3*	3.7%	-0.6%	-24.0%	-12.2%
O=C(NCCC1=CCCCC1)c1cc2c(s1)CS(=O)(=O)C2	17.4*	24.7*	-1.8%	12.6%	1.7%	9.3%
c1ccc2oc(-c3csc(NCC4CCCO4)n3)cc2c1 (stereo not given)	30.0*	74.0*	-9.4%	-7.3%	-2.8%	?
O=C(CSc1ccc(Cl)cc1)NCC1CCCO1 (stereo not given)	16.8*	-2.6	1.1%	8.0%	-4.2%	-14.5%
COc1ccc(-c2nnc(SCc3cccc(C#N)c3)o2)cc1	8.5	31.2	0.0%	-3.6%	2.0%	0.7%
SMILES	Cycloheximide cs	Shiga inhibitor	TbPYK inhibitor	Giardia FBPA inh	LmPK inhibitor	RE007 growth inh
COc1cccc2c1C(=O)c1c(O)c3c(c(O)c1C2=O)C[C@@](O)(C(=O)CO)C[C@@H]3OC1CC(N)C(O)C(C)O1 (stereo not given in full)	nt	nt	-20.0%	nt	nt	-11.1%
O=C(OCc1nc2ccccc2s1)c1ccc(Br)o1	28.2*	80.2*	-5.4%	-2.2%	2.7%	-21.3%
CN(C)c1ccc(/C=C2\SC(=O)N(CC(O)Cn3c4ccccc4c4ccccc43)C2=O)cc1 (stereo not given)	1.3	-6.6	-7.6%	3.3%	0.1%	4.8%
Cc1ccc(C(=O)N/C(=C\c2ccc(-c3ccccc3[N+](=O)[O-])o2)C(=O)NCCCN(C)C)cc1	10.4	15.0	-4.4%	?	-7.7%	-6.7%
CCNC(=O)c1cnc2c(-c3ccccc3)c(C)nn2c1C	nt	nt	-3.3%	nt	nt	nt
COC(=O)c1ccc(NC(=O)CN2C(=O)CSC2=O)cc1	15.5*	17.2	-2.1%	-10.7%	-9.9%	4.4%
Cc1cccc(C(=O)OCC(=O)c2ccc3c(c2)OCCO3)c1O	nt	nt	5.0%	nt	nt	-4.0%
CCC1=C[C@@H]2CN(C1)Cc1c([nH]c3ccccc13)[C@@](C(=O)OC)(c1cc3c(cc1OC)N(C)[C@H]1[C@@](O)(C(=O)OC)[C@H](OC(C)=O)[C@]4(CC)C=CCN5CC[C@]31[C@@H]54)C2	-6.9	-3.3	nt	?	nt	nt
Cc1ccc(NC(=O)Cn2sc3nc(C)cc(C)c3c2=O)c(Cl)c1	-1.4	7.9	2.51µM*	-17.0%	-18.0%	21.7%
C/C(N)=C(/C#N)C(=O)CSc1n[nH]c(-c2ccccc2Br)n1	46.2*	65.7*	5.1%	-6.8%	-0.4%	11.5%
O=C(Nc1ccc(NC(=O)c2ccco2)cc1)c1cnccn1	25.2*	58.4	2.3%	2.0%	-29.5%	9.8%
NNC(=O)CSCc1ccc(Cl)cc1Cl	-1.4	-5.0	1.9%	-1.0%	4.4%	1.1%
CCOc1ccc(CN2C(=O)c3ccccc3Sc3ccc(C(=O)N4CCN(C)CC4)cc32)cc1	nt	nt	4.6%	nt	nt	nt
COc1ccc(C(=O)N2CCCC(CNC(=O)c3ccc(F)cc3)C2)cc1OC (stereo not given)	24.6*	3.0	6.0%	nt	1.3%	7.8%
COc1cccc(CN(CC2CCCO2)C(=O)c2cc3ccccc3oc2=O)c1 (stereo not given)	43.7*	77.3*	-1.1%	2.4%	0.3%	?
CC(=O)NC12CC3CC(C1)CC(C(=O)OCC(=O)c1cc(C)n(C)c1C)(C3)C2	nt	nt	-7.5%	nt	nt	17.4%
CC(=O)c1cc2ccc(O)cc2oc1=O	-2.6	-7.8	0.9%	9.0%	-12.1%	-6.6%
COc1ccc(C(=O)CSc2nc(C)cc(=O)[nH]2)cc1	2.0	-1.6	-5.2%	-9.5%	-3.7%	-5.9%
O=C(N[C@@H](Cc1ccccc1)C(=O)NC1CCCCC1)c1ccco1	14.0	22.6*	2.3%	-4.7%	-0.2%	16.8%
O=C(NC(=S)NCCc1ccccc1)c1ccccc1	17.6*	44.7*	1.8%	7.3%	1.9%	-18.6%
O=C(Oc1ccc(-c2ccccc2)cc1)c1ccco1	nt	nt	6.6%	nt	nt	-12.5%
CCCCN1CC(c2nc3ccccc3n2CCCCOc2ccccc2C)CC1=O (stereo not given)	nt	nt	0.7%	nt	nt	nt
